High-throughput results deposited in PubChem BioAssay by The Scripps Research Institute Molecular Screening Center.
Rows were chosen to be rich in hits. Some 0.9% of all compounds tested hit in one or more screens of this group.
PPARg SRC-2 ag = PPARgamma-driven SRC-2 recruitment agonism; PPARgamma LBD-SRC-2 recruitment, biochemical; activation, % at 8 µM; 200,000 compounds, 0.34% hits; AID 1032; P37231; in the data active = activation above about 22%;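 also: 0% = vehicle and 100% = reference agonist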
Target sequence (P37231 whole entry, looked up, the tested form may be a part): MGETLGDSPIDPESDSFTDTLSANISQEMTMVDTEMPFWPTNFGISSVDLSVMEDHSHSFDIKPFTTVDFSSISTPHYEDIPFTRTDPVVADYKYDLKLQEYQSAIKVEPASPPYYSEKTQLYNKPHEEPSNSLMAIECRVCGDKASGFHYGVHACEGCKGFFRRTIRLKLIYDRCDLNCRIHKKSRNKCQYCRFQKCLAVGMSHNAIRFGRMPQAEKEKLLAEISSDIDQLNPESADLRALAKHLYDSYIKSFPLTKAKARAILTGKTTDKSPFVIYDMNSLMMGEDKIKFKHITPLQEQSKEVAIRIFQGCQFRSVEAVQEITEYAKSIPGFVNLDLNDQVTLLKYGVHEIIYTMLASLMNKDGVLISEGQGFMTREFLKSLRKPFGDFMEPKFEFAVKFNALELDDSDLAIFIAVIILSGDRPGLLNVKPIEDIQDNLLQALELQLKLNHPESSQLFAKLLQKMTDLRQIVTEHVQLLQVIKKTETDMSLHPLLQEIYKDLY
SRC1 TRFRET art = counter-screen for PPARgamma SRC-1 recruitment agonists: TR-FRET artefact; TR-FRET detection artefact counter-screen, emission ratio; stronger effect = higher value; TR-FRET ratio at 8 µM; 99,000 compounds, 0.34% hits; in the data active = TR-FRET ratio above about 2300
SRC2 TRFRET art = counter-screen for PPARgamma SRC-2 recruitment agonists: TR-FRET artefact; stronger effect = higher value; TR-FRET ratio at 8 µM; 200,000 compounds, 0.4% hits
SRC3 TRFRET art = TR-FRET artefact, counter-screen to PPARgamma/SRC-3 agonist assay; PPARgamma/SRC-3 format; stronger effect = higher value; TR-FRET ratio at 8 µM; 99,000 compounds, 0.39% hits; AID 1048
PPARg SRC3 recr = promotes SRC-3 coactivator recruitment by human PPARgamma. P37231. biochemical PPARgamma/SRC-3 coactivator recruitment assay. activation, % at 8 µM. 200,000 compounds, 0.26% hits. AID 731; in the data active = activation above about 23%;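 also: 0% = DMSO and 100% = reference agonist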
PPARg SRC1 recr = PPARgamma-driven SRC-1 recruitment agonism; P37231; PPARgamma-SRC-1 coactivator recruitment biochemical assay; activation, % at 8 µM; 200,000 compounds, 0.41% hits; AID 631; in the data active = activation above about 19%;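 also: 0% = DMSO and 100% = reference agonist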
PPARg SRC2 ag = confirmation of agonists of SRC-2 recruitment by human PPARgamma; shares compounds with PPARg SRC3 recr; biochemical SRC-2 recruitment by PPARgamma; activation, % at 8 µM; 790 compounds, 52% hits; in the data active = activation above about 22%;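 also: 0% = vehicle alone and 100% = reference agonist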
PPARg SRC1 conf = confirmation of agonists of SRC-1 recruitment by human PPARgamma; shares compounds with PPARg SRC3 recr; PPARgamma–SRC-1 coactivator recruitment biochemical assay; activation, % at 8 µM; 790 compounds, 43% hits; in the data active = activation above about 20%;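 also: 0% = vehicle wells and 100% = reference agonist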
PPARg SRC3 ag = human PPARgamma SRC-3 recruitment agonism, confirmation; shares compounds with PPARg SRC3 recr; biochemical PPARgamma-SRC-3 coactivator recruitment, agonist mode; activation, % at 8 µM; 790 compounds, 29% hits; AID 1301; in the data active = activation above about 24%;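 also: 0% = vehicle wells and 100% = reference agonist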
An asterisk follows results filed as active; nt = no result given. Rule as the data show it, unless noted: active = TR-FRET ratio above about 2000; inactive = the rest.

SMILES | PPARg SRC-2 ag | SRC1 TRFRET art | SRC2 TRFRET art | SRC3 TRFRET art | PPARg SRC3 recr | PPARg SRC1 recr | PPARg SRC2 ag | PPARg SRC1 conf | PPARg SRC3 ag
COc1cccc(C(=O)NCc2ccc3c(c2)cc(C)n3C)c1 | 9 | 2604* | 2069* | 2355* | 8 | 9 | nt | nt | nt
CCC(CC)C(=O)Nc1nnc(-c2cccs2)s1 | 9 | nt | 1582 | nt | 13 | 12 | nt | nt | nt
COc1ccc(Br)cc1-c1nc(CCl)cs1 | 62* | 3749* | 3230* | 3363* | 42* | 62* | 59* | 43* | 41*
O=C(NCc1cccnc1)c1ccc(S(=O)(=O)N2CCCCCC2)cc1 | 2 | 1807 | 1648 | 1558 | -2 | 2 | nt | nt | nt
CC(C)CC1CC(C)(c2csc(NNC(=O)c3ccccc3)n2)OC1=O (stereo unspecified) | 11 | 1797 | 1729 | 1740 | 3 | 0 | nt | nt | nt
CC(Oc1ccccc1F)C(=O)NNC(=O)c1cc2ccccc2o1 (stereo unspecified) | 0 | 1722 | 1498 | 1699 | -1 | 9 | nt | nt | nt
COCCOC(=O)c1c(C)oc2ccc(OC(=O)COc3c(F)c(F)c(F)c(F)c3F)cc12 | -8 | nt | 1535 | nt | -3 | -5 | nt | nt | nt
CCOC(=O)c1ccc2c(c1)[nH]c(=S)n2CC | 28* | 2451* | 1960 | 2330* | 20 | 23* | 50* | 37* | 30*
CCN1/C(=C/c2ccc3cc(C)ccc3[n+]2CC)Sc2cc(C)ccc21 | 11 | 1885 | 1571 | 2049 | 2 | 17 | nt | nt | nt
Cc1ccc(C(C(=O)NCc2ccco2)N(CCc2ccccc2)C(=O)Cn2nnc3ccccc32)o1 (stereo unspecified) | 16 | 1885 | 1653 | 1671 | 32* | 8 | 12 | 5 | 16
O=C(NCc1nc2ccccc2[nH]1)c1ccc(S(=O)(=O)N2CCOCC2)cc1 | 6 | nt | 1535 | nt | 1 | 3 | nt | nt | nt
CC(c1ccon1)N(C)Cc1cn(C)nc1-c1cccc(Cl)c1 (stereo unspecified) | 7 | 1537 | 1633 | 1432 | 4 | -1 | nt | nt | nt
O=[N+]([O-])c1cccc(/C=N/NS(=O)(=O)c2ccccc2)c1 | 3 | 1742 | 1638 | 1452 | 0 | 1 | nt | nt | nt
CC12CCC(C(=O)N(CSC(=S)N/N=C\c3ccccc3O)C1=O)C2(C)C (stereo unspecified) | 30* | nt | 1953 | nt | 43* | 18 | 46* | 43* | 25*
CC(=O)CC1(OC(C)=O)C(=O)N(C)c2ccccc21 (stereo unspecified) | 5 | 1946 | 1492 | 1511 | 7 | 0 | nt | nt | nt
CCn1c(=S)ccc2ccc(OC)cc21 | 39* | nt | 2084* | nt | 40* | 21* | 9 | 4 | 6
Cc1cccc[n+]1C1C(c2ccccc2)C(C#N)=C(C(=C=[N-])C#N)NC1(O)C1CC1 (stereo unspecified) | 26* | nt | 2096* | nt | 29* | 15 | 30* | 20* | 19
O=C(Nn1c(O)c(C=C2N=c3ccccc3=N2)sc1=S)c1ccc(Cl)cc1 | -5 | nt | 1686 | nt | 0 | 4 | nt | nt | nt
COc1ccc(-c2oc3ncn4nc(Cc5ccccc5)nc4c3c2-c2ccc(OC)cc2)cc1 | 69* | nt | 4122* | nt | 4 | 84* | 6 | 4 | 4
COCCCN1C(=O)/C(=C/c2ccc(CNS(=O)(=O)c3ccccc3)o2)C(C(=O)OC)=C1C | 14 | 2101 | 1537 | 1687 | 5 | 10 | nt | nt | nt
Cc1ccc(S(=O)(=O)c2c(CO)c(-c3ccccc3)nn2C)cc1 | 10 | 1892 | 1327 | 1207 | 34* | 17 | 11 | 16 | 18
COc1ccccc1C1Nc2cccc3cccc(c23)N1 | 19 | nt | 1640 | nt | 11 | 19* | 10 | 7 | 6
NC(=O)CSc1nc2scc(-c3ccco3)c2c(=O)n1-c1ccccc1 | 15 | nt | 1825 | nt | 5 | 15 | nt | nt | nt
COc1ccc2nc(SCC(=O)Nc3ccc(S(=O)(=O)N4CCCC4)cc3)c(C#N)cc2c1 | 78* | nt | 4855* | nt | 83* | 86* | 79* | 62* | 48*
